High-throughput results as filed in PubChem BioAssay.
TTR transcr act – TTR transcription activation, primary screen | SH-SY5Y TTR promoter Gaussia luciferase, luminescence; 100% = recombinant luciferase protein wells | activation, % at 16.7 µM | 92,000 compounds, 1.3% hits;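 active = activation above the mean of all tested compounds plus 3 SD, cut at about 9.5% in these data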;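 also: cells exposed to compounds for one day before reading; 0% = median of all test compound wells on the plate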
TTR inh HuH7 – HuH7 TTR transcription inhibition, counter-screen; shares compounds with TTR transcr act; HuH7 TTR promoter-Gaussia luciferase reporter, luminescence; inhibition, % at 16.7 µM; 1,100 compounds, 4% hits; AID 1117279;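 active = average inhibition above the solvent-only control wells' mean plus 3 SD, cut at about 15% in these data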;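 also: 0% = cells with DMSO only and 100% = cells with inhibitor control FD; inhibitors lower well luminescence so higher value means more inhibition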
TTR up confirm – human TTR transcription activation, confirmation; shares compounds with TTR transcr act; SHSY5Y TTR promoter Gaussia luciferase, luminescence; 100% = purified Lucia enzyme wells, no cells; activation, % at 16.7 µM; 1,100 tested, under 10 active;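 active = mean activation above a set limit taken from the earlier primary screen, cut at about 11% in these data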;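 also: 0% = DMSO-treated cells and 100% = recombinant Lucia luciferase without cells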
An asterisk follows results filed as active. Shown is part of a subset that was picked to be rich in hits.

SMILES | TTR transcr act | others
c1ccc(-c2nc3c(ccc4ccccc43)[nH]2)nc1 | -4
Cc1cc(C)n(-c2nc3ccccc3c(=O)n2OCCOc2ccccc2)n1 | 32* | TTR inh HuH7=-10;TTR up confirm=-1
Cc1c(-c2ccccc2)nc(N)c(C#N)c1-c1cccnc1 | 12* | TTR inh HuH7=-6;TTR up confirm=-1
c1cc2c(cc1C1=Nn3c(nnc3C3CCCCC3)SC1)OCO2 | 9.9* | TTR inh HuH7=30*;TTR up confirm=-1
CCN(CC)C(=O)C1=C(C)N(CCC2=CCCCC2)C(=O)C(CC(=O)NCCc2ccccn2)C1 (configuration not stated) | 24* | TTR inh HuH7=-9;TTR up confirm=-1
CC1CCCCC1NC(=O)C(C)N1C(=O)c2ccccc2C1=O (configuration not stated) | -2
COc1ccc(CN(CC2CCC(C(=O)O)CC2)C(=S)Nc2ccc(C)c(Cl)c2)cc1 (configuration not stated) | 0
CCN1C(=O)[C@@H]2[C@@H](c3ccc(-c4ccc5c(c4)OCO5)cc3)N3CCCC[C@@]3(C(=O)OC)[C@@H]2C1=O | -2
CCOC(=O)C1CCCN(C(=O)c2ccc(Cl)c(S(=O)(=O)N3CCc4ccccc43)c2)C1 (configuration not stated) | -1
COc1ccc(C(C)n2c(C)c3c(C)nnc(C)c3c2C)cc1 (configuration not stated) | 9.8* | TTR inh HuH7=-9;TTR up confirm=1
CCCCn1nc2cc(C(=O)NCc3cc(C(F)(F)F)cc(C(F)(F)F)c3)ccc2c1OCC | 1
Cc1ccc2c(c1)nnn2C1CCN(CC(=O)N(c2ccccc2)c2ccccc2)CC1 | -2
O=C(NCC(c1ccco1)N1CCCC1)c1ccc(-n2cccn2)cc1 (configuration not stated) | -1
CC(C)CNC(=O)OCc1cn(Cc2cccc(C(F)(F)F)c2)nn1 | 1
CC(=O)C1CCC2C3CCC4=CC(=O)C=CC4(C)C3CCC12C (configuration not stated) | -1
C/C(=N/NC(=O)Cc1cccn1C)c1ccccc1 | 0
O=C(NC1CCN(Cc2ccccc2)CC1)c1ccccc1Cl | 1
CCCc1nc2ccc(C(=O)OC)cn2c1Cc1cccc(F)c1 | 1
O=C(c1ccc(F)cc1)n1ccc2ccc(-c3ccc4ccn(Cc5ccccc5)c4c3)cc21 | 1
COc1ccc(OC)c(NC(=O)C2CCC(CNc3c(N4CCC(C)CC4)c(=O)c3=O)CC2)c1 (configuration not stated) | 15* | TTR inh HuH7=1;TTR up confirm=2
CC(=O)N1C(C)(C)CC(=NOC(=O)c2ccccc2)CC1(C)C | -1
COc1ccccc1C(=O)NCCC(=O)N1CC(C)OC(C)C1 (configuration not stated) | 0
CN(CC(=O)NC(=O)Nc1ccccc1F)Cc1ccccc1F | -1
N#Cc1cccc(S(=O)(=O)NCC(=O)OCC(=O)c2ccc[nH]2)c1 | 1
COc1ccc(NC(=O)c2ccccc2OCc2c(C)noc2C)cc1OC | -1
SMILES | TTR transcr act | others
CC1CCCCC1NC(=S)Nc1ccc(Cl)cc1Cl (configuration not stated) | -2
CCCCCC(=O)NC1CCCCN(Cc2ccc(C)cc2)C1=O (configuration not stated) | -1
Cc1ccc(-c2cc(-c3ccccc3)nc(NN)n2)cc1 | 3
COC(=O)c1sc(S(=O)(=O)N2CCN(c3ccccc3F)CC2)c(C(=O)OC)c1C | 1
CCOC(=O)C1(C)CCCN(C(=O)c2cccs2)C1 (configuration not stated) | 0
COc1ccccc1NC(=O)CSc1nncs1 | 2
COc1ccc(S(=O)(=O)N(C)C[C@H]2Oc3cc(Br)ccc3S(=O)(=O)N([C@H](C)CO)C[C@H]2C)cc1 | 28* | TTR inh HuH7=1;TTR up confirm=-1
CC(C)[C@H](NC(=O)c1ccco1)C(=O)OCC(=O)Nc1cccc(F)c1 | 0
COC(=O)c1cc(C#N)c(=O)[nH]c1C | 0
CCOC(OCC)P(=O)(CNC(c1ccccc1)(c1ccccc1)c1ccccc1)OCC (configuration not stated) | 4
COc1ccc(CNC(=O)C[C@H]2C[C@H](C(=O)N3CCCCC3)[C@@]3(C)c4[nH]c5cc(CCC(=O)N(C)C)ccc5c4CCN3C2=O)cc1OC | 2
C=CCNC(=S)NN=C1CCCCCCC1 | 0
CN(CC(=O)Nc1ccc(F)cc1)C(=O)CN1C(=O)NC(CCc2ccccc2)C1=O (configuration not stated) | 0
COc1ccccc1NC(=O)CCC(=O)Nc1ccccc1OC | 9.9*
COCCNC(=O)C(c1ccc(F)cc1)N(CC1CCCO1)C(=O)CCC(=O)Nc1ccccn1 (configuration not stated) | 0
Cn1c(NC(=O)c2ccccc2C(F)(F)F)cc(=O)n(C)c1=O | 0
OCC[C@H]1C[C@H](O)[C@@H](O)[C@@]2(Cc3ccccc3O2)O1 | 8
COc1ccccc1Cc1c(C(C)(C)C)nc2ccc(C)cn12 | -1
Cc1noc(C)c1S(=O)(=O)N(C)C[C@H]1OCc2cn(nn2)CCCC(=O)N([C@H](C)CO)C[C@@H]1C | 3
Cc1ccc2cc(NC(=O)C3(C)CCN(C)C3)ccc2n1 (configuration not stated) | 0
CCCN1Cc2cccc(C(=O)N3CCN(c4ccc(F)cc4)CC3)c2C1=O | -2
O=C1OCc2ccc(NC(=O)c3c(F)cccc3Cl)cc21 | 0
CC1=C(C(=O)Nc2ccccc2C(=O)N2CCC(C)CC2)SCCO1 | 0
O=C(NNC(=O)c1ccco1)c1ccc(NS(=O)(=O)c2cccs2)cc1 | 14* | TTR inh HuH7=-8;TTR up confirm=0
O=C(Cc1ccccc1)NN1C(=O)C2C(C1=O)C1C=CC2C12CC2 (configuration not stated) | -1
SMILES | TTR transcr act | others
COc1ccc([C@@H]2CC=C(C(=O)O)[C@H](c3ccccc3F)N2S(=O)(=O)c2ccccc2C)cc1 | 14* | TTR inh HuH7=16*;TTR up confirm=-1
C[C@H](CO)N1C[C@H](C)[C@@H](CN(C)C(=O)c2cc(-c3ccccc3)on2)OCc2cnnn2CCCC1=O | 1
COc1ccc(CCNC(=O)COc2ccccc2[N+](=O)[O-])cc1OC | -1
Cc1cc(C(=O)NNC(=S)NCC(C)C)no1 | 0
O=C(Nc1cc(S(=O)(=O)N2CCCC2)ccc1Cl)c1cc(F)c(F)c(F)c1F | 1
Cn1c(=O)c(-c2ccccc2)c(O)c2ccccc21 | -1
CCC1(C)Cc2ccccc2C(=S)N1 (configuration not stated) | 9.7* | TTR inh HuH7=-5;TTR up confirm=0
Cc1ccc(CNC(=O)O[C@H]2CC[C@@]34CCCN3C(=O)CCC[C@H]4[C@H]2C)cc1 | -1
CN(C)C=Nc1c(Br)cc(Br)c2nonc12 | -1
CC(C)[C@H](NC(=O)N1CC(=O)Nc2ccccc21)C(=O)N[C@@H](Cc1ccccc1)C(=O)O | 2
O=C(Cc1c(O)c2ccccc2[nH]c1=O)NCc1ccccc1F | 14* | TTR inh HuH7=-18;TTR up confirm=0
COC(=O)C1=C(C)OC(N)=C(C#N)C1c1ccccc1F (configuration not stated) | 2
Nc1cc(C(=O)OCC(=O)NNC(=O)c2ccccc2F)ccc1Cl | 4
CN1/C(=C/C2CC(=O)N(c3cccc4ccccc34)C2=O)C(C)(C)c2ccccc21 (configuration not stated) | -2
